Laboratory results taken from PubChem BioAssay.
Calls of active or inactive are those of the source.

Legend:
Albumin (Bos taurus) = Albumin (Bos taurus) (UniProt P02769); assay: bovine serum albumin binders on microarray, profiling panel, artefact control for SMM control protein annotation, biochemical, small-molecule microarray, Alexa647 label, 635/667 nm fluorescence (AID 1118); details: BSA-A647 binding, fluorescence 635 nm, higher = more signal;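 note: score merges 667 nm emission intensity and signal-to-noise per printed compound spot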
[1] = small-molecule microarray binders of probe aXIP, primary screen, biochemical, NeuroSMM set, 635/667 nm fluorescence (AID 1119); details: higher = more signal, called active from +8 up or from −8 down;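 note: probe is the protein aXip251-270 applied at 1 µg/mL to compound-printed slides; binding of probe to printed compounds measured as 667 nm fluorescence plus signal to noise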
[2] = small-molecule binders of probe aNOTCH3, primary screen, biochemical, small-molecule microarray, 635/667 nm fluorescence (AID 1120); details: higher = more signal;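 note: probe is a biotin-tagged antibody raised against NOTCH3 rather than NOTCH3 protein; score merges spot fluorescence near 667 nm with spot signal to noise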
[3] = small-molecule binders of probe aNOTCH2, primary screen, biochemical, small-molecule microarray, 635/667 nm fluorescence (AID 1121); details: higher = more signal;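 note: score merges feature fluorescence read at 667 nm with its signal to noise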
[4] = biological target: Carbonic anhydrase 2 (Homo sapiens) (UniProt P00918); assay: CAII small-molecule binders, profiling panel, biochemical, small-molecule microarray, Alexa647-labelled CAII (AID 1122); details: CAII-A647 binding fluorescence, higher = more signal
[5] = COS7 lysate on small-molecule microarray, probe aHis, 635 nm (AID 1123); details: COS7 cell lysate, fluorescence, higher = more signal;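 note: z-score combines 667nm fluorescence intensity with signal-to-noise per printed compound spot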
[6] = compound binding in COS7 lysate, probe aLAP1, primary screen, cell lysate, small-molecule microarray (AID 1124); details: probe aLAP1, fluorescence, higher = more signal;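 note: lysate comes from COS7 cells expressing LAP1 and is applied at 0.3 µg/mL; score merges spot fluorescence near 667 nm with signal-to-noise over triplicate slides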
Sam68 (KHDRBS1) = assay: Sam68 small-molecule binders, primary screen, biochemical, small-molecule microarray, 635 nm fluorescence (AID 1125); details: small-molecule microarray binding, higher = more signal;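 note: score merges 667 nm channel intensity with signal to noise over triplicate slides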
[7] = system: Chordin-like protein 2 (CHRDL2); assay: CHRDL2 small-molecule binders, primary screen, biochemical, small-molecule microarray, 635 nm fluorescence (AID 1126); details: small-molecule microarray binding, fluorescence 635 nm; higher = more signal;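 note: printed compound slides probed with Chrdl2 protein at 4 µg/mL for 1 h at 4 C; score merges 667 nm emission intensity with signal to noise over three replicate slides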
[8] = biological target: Concanavalin-A (Canavalia ensiformis) (UniProt P02866); assay: ConA small-molecule binders, primary screen, artefact control for SMM control protein annotation, biochemical, small-molecule microarray, Alexa647 label, 635 nm (AID 1127); details: ConA-A647 binding fluorescence, higher = more signal;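 note: z combines 667 nm emission intensity with signal-to-noise across three replicate slides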
[9] = anti-His antibody binders, primary screen, artefact control for SMM control protein annotation, biochemical, small-molecule microarray, 635 nm fluorescence (AID 1128); details: anti-His Alexa647 antibody binding, higher = more signal;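 note: score merges feature fluorescence with signal-to-noise for each printed compound spot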
[10] = system: Human papillomavirus type 1a E7 protein (residues 1-88); assay: HPV1a E7 small-molecule binders, primary screen, biochemical, small-molecule microarray, residues 1-88, 635 nm (AID 1129); details: small-molecule microarray binding, fluorescence 635 nm; higher = more signal
[11] = biological target: Focal adhesion kinase 1 (Homo sapiens) (UniProt Q05397); assay: small-molecule microarray binders of FAK, primary screen, biochemical, 635/667 nm fluorescence, BSA, DTT (AID 1130); details: PTK2 binding, 635 nm fluorescence, higher = more signal;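 note: composite of spot emission at 667 nm and signal to noise over triplicate slides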
[12] = system: Fibrinogen (Alexa647-labelled); assay: fibrinogen binders on compound microarrays, profiling panel, artefact control for SMM control-protein annotation, biochemical, small-molecule microarray, 635/667 nm fluorescence (AID 1131); details: fibrinogen-A647 binding fluorescence, higher = more signal;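 note: z-score merges 667 nm fluorescence with per-spot signal-to-noise over triplicate slides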
[13] = biological target: Follistatin (Homo sapiens) (UniProt P19883); assay: follistatin binders on small-molecule microarrays, primary screen, biochemical, small-molecule microarray, 635/667 nm fluorescence (AID 1132); details: FST binding, 635 nm fluorescence, higher = more signal
[14] = biological target: Fibroblast growth factor 2 (Homo sapiens) (UniProt P09038); assay: FGF2 binders on small-molecule microarrays, primary screen, biochemical, small-molecule microarray, 635/667 nm fluorescence (AID 1133); details: small-molecule microarray binding, FGF2, fluorescence 635/667; higher = more signal
[15] = mitochondrial membrane potential change in A549 cells, profiling panel, cell-based, JC-1 fluorescence, basal, 24 h, 100 nL (AID 1138); details: higher = more signal;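 note: A549 lung adenocarcinoma cells under basal conditions with no added stimulus; test concentration not given here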
Lefty1 = Lefty1 binders on small-molecule microarrays, primary screen, biochemical, small-molecule microarray, 635/667 nm fluorescence (AID 1139); details: small-molecule microarray binding, fluorescence 635/667; higher = more signal
[16] = system: wheat germ agglutinin (Triticum aestivum), Alexa647-labelled; assay: wheat germ agglutinin binders on compound microarrays, profiling panel, artefact control for SMM control-protein annotation, biochemical, small-molecule microarray, 635/667 nm fluorescence (AID 1140); details: WGA-A647 binding, 635 nm fluorescence, higher = more signal;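 note: score merges 667 nm feature emission with signal to noise over triplicate slides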
[17] = biological target: Luciferin 4-monooxygenase (Photinus pyralis) (UniProt P08659); assay: firefly luciferase enzyme inhibitors, primary screen, biochemical, luminescence, purified enzyme, 2006 set (AID 1141); details: SteadyGlo luminescence, 30 min, higher = more signal, called active from +8 up or from −8 down;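 note: cell-free assay with purified firefly luciferase at 100 ng per well in PBS; test concentration not given here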
Sequence of Luciferin 4-monooxygenase (Photinus pyralis) (P08659 whole entry, looked up): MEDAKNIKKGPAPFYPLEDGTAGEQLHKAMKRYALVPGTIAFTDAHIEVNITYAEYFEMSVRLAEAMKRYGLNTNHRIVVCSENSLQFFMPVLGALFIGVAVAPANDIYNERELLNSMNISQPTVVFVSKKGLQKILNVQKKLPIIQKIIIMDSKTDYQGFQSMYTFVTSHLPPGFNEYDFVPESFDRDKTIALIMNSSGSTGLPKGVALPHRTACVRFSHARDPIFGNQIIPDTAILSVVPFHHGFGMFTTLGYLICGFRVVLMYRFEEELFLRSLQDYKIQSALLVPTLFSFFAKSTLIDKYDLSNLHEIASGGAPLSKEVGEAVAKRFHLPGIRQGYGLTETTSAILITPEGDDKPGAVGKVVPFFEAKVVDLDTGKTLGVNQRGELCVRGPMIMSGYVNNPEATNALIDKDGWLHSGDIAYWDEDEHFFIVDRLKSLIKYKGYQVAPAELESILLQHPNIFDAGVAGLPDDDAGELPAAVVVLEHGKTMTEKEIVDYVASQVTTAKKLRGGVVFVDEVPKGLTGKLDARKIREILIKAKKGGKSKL

Sequence of Fibroblast growth factor 2 (Homo sapiens) (P09038 whole entry, looked up): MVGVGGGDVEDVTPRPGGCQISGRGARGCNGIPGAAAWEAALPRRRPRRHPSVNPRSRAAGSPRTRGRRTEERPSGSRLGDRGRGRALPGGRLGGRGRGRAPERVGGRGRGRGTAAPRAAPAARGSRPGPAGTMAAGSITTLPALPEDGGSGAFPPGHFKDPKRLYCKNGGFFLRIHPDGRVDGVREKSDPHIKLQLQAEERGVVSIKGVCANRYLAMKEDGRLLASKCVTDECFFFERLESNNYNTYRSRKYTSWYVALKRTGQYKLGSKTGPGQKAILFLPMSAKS
Sequence of Albumin (Bos taurus) (P02769 whole entry, looked up): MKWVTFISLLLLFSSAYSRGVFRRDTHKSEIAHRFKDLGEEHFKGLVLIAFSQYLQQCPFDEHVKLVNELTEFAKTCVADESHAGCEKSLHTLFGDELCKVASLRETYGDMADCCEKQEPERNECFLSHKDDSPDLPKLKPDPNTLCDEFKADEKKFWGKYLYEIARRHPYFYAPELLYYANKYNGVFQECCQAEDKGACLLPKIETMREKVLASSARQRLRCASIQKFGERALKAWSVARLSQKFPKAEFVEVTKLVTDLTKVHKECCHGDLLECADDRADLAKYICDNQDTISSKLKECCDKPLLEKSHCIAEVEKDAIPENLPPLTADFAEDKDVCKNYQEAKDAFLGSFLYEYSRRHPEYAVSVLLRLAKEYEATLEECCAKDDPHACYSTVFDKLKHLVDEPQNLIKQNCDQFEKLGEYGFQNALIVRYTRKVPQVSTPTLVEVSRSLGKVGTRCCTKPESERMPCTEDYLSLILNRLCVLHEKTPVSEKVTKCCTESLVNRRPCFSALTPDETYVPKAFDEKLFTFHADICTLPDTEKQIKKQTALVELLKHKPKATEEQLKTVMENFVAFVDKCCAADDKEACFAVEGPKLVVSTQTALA
Sequence of Focal adhesion kinase 1 (Homo sapiens) (Q05397 whole entry, looked up): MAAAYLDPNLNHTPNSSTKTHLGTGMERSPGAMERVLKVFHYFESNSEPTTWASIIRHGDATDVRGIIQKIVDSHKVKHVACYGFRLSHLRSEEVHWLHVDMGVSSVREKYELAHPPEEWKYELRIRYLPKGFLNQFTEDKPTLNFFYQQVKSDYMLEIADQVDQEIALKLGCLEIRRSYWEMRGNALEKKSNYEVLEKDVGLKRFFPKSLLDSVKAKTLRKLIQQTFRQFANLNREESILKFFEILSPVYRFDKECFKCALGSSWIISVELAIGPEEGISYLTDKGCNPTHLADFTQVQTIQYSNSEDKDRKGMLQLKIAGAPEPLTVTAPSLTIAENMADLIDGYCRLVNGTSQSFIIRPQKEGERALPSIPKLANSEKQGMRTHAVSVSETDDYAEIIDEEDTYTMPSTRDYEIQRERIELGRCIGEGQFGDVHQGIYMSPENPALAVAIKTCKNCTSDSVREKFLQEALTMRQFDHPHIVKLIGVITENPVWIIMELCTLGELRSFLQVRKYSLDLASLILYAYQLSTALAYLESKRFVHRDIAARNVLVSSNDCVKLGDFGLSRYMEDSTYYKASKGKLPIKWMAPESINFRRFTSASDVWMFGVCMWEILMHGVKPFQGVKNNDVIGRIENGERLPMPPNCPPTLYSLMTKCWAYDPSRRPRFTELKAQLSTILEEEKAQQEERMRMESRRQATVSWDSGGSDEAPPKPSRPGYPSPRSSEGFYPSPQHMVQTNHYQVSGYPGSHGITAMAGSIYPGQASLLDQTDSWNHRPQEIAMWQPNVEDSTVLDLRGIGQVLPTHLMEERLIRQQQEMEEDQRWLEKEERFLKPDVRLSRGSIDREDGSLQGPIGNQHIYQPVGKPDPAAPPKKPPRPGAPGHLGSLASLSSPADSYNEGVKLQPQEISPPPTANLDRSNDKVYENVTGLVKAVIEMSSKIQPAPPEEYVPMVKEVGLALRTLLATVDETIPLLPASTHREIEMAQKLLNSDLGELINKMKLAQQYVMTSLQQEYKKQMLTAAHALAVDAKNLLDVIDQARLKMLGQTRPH
Sequence of Concanavalin-A (Canavalia ensiformis) (P02866 whole entry, looked up): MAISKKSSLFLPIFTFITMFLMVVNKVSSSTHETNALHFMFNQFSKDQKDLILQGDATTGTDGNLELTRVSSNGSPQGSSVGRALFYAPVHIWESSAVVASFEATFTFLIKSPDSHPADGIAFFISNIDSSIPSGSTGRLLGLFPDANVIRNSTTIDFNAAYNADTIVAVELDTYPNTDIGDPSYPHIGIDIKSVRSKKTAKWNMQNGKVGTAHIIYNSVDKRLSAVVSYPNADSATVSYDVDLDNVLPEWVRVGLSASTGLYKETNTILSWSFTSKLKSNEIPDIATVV
Sequence of Follistatin (Homo sapiens) (P19883 whole entry, looked up): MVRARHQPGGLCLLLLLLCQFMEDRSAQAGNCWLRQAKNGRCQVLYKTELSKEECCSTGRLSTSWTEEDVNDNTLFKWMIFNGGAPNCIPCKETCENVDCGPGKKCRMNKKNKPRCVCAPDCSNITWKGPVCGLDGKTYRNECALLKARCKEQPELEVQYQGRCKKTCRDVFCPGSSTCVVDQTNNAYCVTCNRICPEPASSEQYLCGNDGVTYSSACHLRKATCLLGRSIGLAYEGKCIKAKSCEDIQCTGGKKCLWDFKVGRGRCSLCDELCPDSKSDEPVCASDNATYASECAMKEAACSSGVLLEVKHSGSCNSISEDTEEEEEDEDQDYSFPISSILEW

With `O=C1c2ccccc2[C@@]2(Cc3ccccc3N(CC(F)(F)F)C2=O)[C@H](c2ccc(CO)cc2)N1C1CCCCC1` the composite z-score (Albumin (Bos taurus)) was -0.976, the composite Z-score [1] was -0.336 (inactive) and the composite z-score [2] was 0.157. It also gave a composite z-score [3] of -0.122, a composite z-score [4] of 0.807 and a composite z-score [5] of 0.31. The composite z-score [6] was 0.48, the composite z-score (Sam68 (KHDRBS1)) was 0.588 and the composite z-score [7] was 0.759. It also gave a composite z-score [8] of 0.709, a composite z-score [9] of -0.194 and a composite z-score [10] of -0.07. It also gave a composite z-score [11] of -0.103, a composite z-score [12] of -0.243 and a composite z-score [13] of 1.06. For the same molecule, the composite z-score [14] was 1.06, the z-score [15] was 0.835 and the composite z-score (Lefty1) was 0.531. The composite z-score [16] was -0.643 and the z-score [17] was -0.637 (inactive).
In the case of `COC(=O)C(CC#Cc1ccc2c(c1)[C@]1(C(=O)N2)[C@H](C(=O)N2CCCCCCC2)[C@H]2C(=O)O[C@H](c3ccccc3)[C@H](c3ccccc3)N2[C@@H]1c1ccc(O)cc1)C(=O)OC`, the composite z-score (Albumin (Bos taurus)) is reported as -0.264, the composite Z-score [1] is reported as 0.448 (inactive) and the composite z-score [2] is reported as -0.379. The composite z-score [3] was -0.0829, the composite z-score [4] was -0.59 and the composite z-score [5] was -0.437. The composite z-score [6] was 0.39, the composite z-score (Sam68 (KHDRBS1)) was -0.92 and the composite z-score [7] was -1.32. The composite z-score [8] was 0.266, the composite z-score [9] was -0.231 and the composite z-score [10] was -1.54. It also gave a composite z-score [11] of -0.222, a composite z-score [12] of -2.05 and a composite z-score [13] of -0.408. It also gave a composite z-score [14] of -1.1, a z-score [15] of -1.03 and a composite z-score (Lefty1) of -0.227. The composite z-score [16] was -1.42 and the z-score [17] was -0.269 (inactive).
For `Cc1ccc(N2C(=O)c3ccccc3[C@](C)(C(=O)NCC(C)C)[C@@H]2c2ccc(CO)cc2)nc1`, the composite z-score (Albumin (Bos taurus)) was -1.09, the composite Z-score [1] was 0.917 (inactive) and the composite z-score [2] was -0.278. For the same molecule, the composite z-score [3] was -0.126, the composite z-score [4] was 0.265 and the composite z-score [5] was 0.437. It also gave a composite z-score [6] of -0.115, a composite z-score (Sam68 (KHDRBS1)) of -0.68 and a composite z-score [7] of -0.233. It also gave a composite z-score [8] of -1.92, a composite z-score [9] of -1.02 and a composite z-score [10] of -1.2. The composite z-score [11] was -1.04, the composite z-score [12] was -1.43 and the composite z-score [13] was -0.125. It also gave a composite z-score [14] of -0.671, a z-score [15] of -0.393 and a composite z-score (Lefty1) of -0.589. The composite z-score [16] was 0.0574 and the z-score [17] was 0.525 (inactive).
With `O=C(NCc1ccccc1)[C@@]1(Cc2ccccc2)COC(c2ccc(OCCCO)cc2)=N1` the composite z-score (Albumin (Bos taurus)) was 0.48, the composite Z-score [1] was -0.179 (inactive) and the composite z-score [2] was 0.0539. For the same molecule, the composite z-score [3] was -0.0063, the composite z-score [4] was 0.504 and the composite z-score [5] was 1.71. The composite z-score [6] was 0.144, the composite z-score (Sam68 (KHDRBS1)) was 0.682 and the composite z-score [7] was -0.594. For the same molecule, the composite z-score [8] was 0.865, the composite z-score [9] was 2.46 and the composite z-score [10] was 1.17. For the same molecule, the composite z-score [11] was 0.773, the composite z-score [12] was 0.838 and the composite z-score [13] was 0.0985. For the same molecule, the composite z-score [14] was -0.238, the z-score [15] was -1.56 and the composite z-score (Lefty1) was -0.554. The composite z-score [16] was 0.449 and the z-score [17] was -0.603 (inactive).
In the case of `CC1=C([C@H](O)CCc2ccccc2)[C@H](CO)[C@@H]2C(=O)N(Cc3ccccc3)C(=O)[C@@H]2C1`, the composite z-score (Albumin (Bos taurus)) is reported as 0.427, the composite Z-score [1] is reported as 0.39 (inactive) and the composite z-score [2] is reported as 0.0349. The composite z-score [3] was -0.117, the composite z-score [4] was 0.347 and the composite z-score [5] was 0.307. The composite z-score [6] was -0.222, the composite z-score (Sam68 (KHDRBS1)) was -0.364 and the composite z-score [7] was -0.0449. It also gave a composite z-score [8] of 1.13, a composite z-score [9] of 0.635 and a composite z-score [10] of 0.0269. For the same molecule, the composite z-score [11] was 0.194, the composite z-score [12] was 0.962 and the composite z-score [13] was 0.738. It also gave a composite z-score [14] of 0.113, a z-score [15] of 0.901 and a composite z-score (Lefty1) of 0.388. The composite z-score [16] was 0.313 and the z-score [17] was 0.215 (inactive).
For `C[N+](C)(C)CCCCNC(=O)[C@@H]1C[C@@H]2C(=O)N3CCC[C@H]3C(=O)N2[C@@H]1c1cccc(OCCO)c1`, the composite z-score (Albumin (Bos taurus)) was -0.486, the composite Z-score [1] was 2.6 (inactive) and the composite z-score [2] was -0.199. The composite z-score [3] was -0.153, the composite z-score [4] was 0.678 and the composite z-score [5] was 0.538. It also gave a composite z-score [6] of 0.248, a composite z-score (Sam68 (KHDRBS1)) of 1.04 and a composite z-score [7] of 1.04. The composite z-score [8] was 0.909, the composite z-score [9] was 2.72 and the composite z-score [10] was 0.143. It also gave a composite z-score [11] of 0.275, a composite z-score [12] of -0.181 and a composite z-score [13] of 1.39. It also gave a composite z-score [14] of 1.73, a z-score [15] of -0.0151 and a composite z-score (Lefty1) of 0.859. The composite z-score [16] was -0.392 and the z-score [17] was -1.23 (inactive).
